Experimental data published in PubChem BioAssay (NCATS).
Unmarked numbers belong to inactive results. Inconclusive results are not listed. Active and inactive are the calls of the source. Unless noted, calls follow the shape of the dose curve; as a rule, active = well fitted curve in either direction with a large enough effect (not every such curve was filed as active); inconclusive = small, poorly fitted or top-dose-only effect, or another doubt; inactive = flat fitted curve, though single readings scatter.

Experiments:
[1] = target: Lysosomal acid glucosylceramidase (Homo sapiens) (UniProt P04062); experiment: Glucocerebrosidase-p2 (AID 348; in the data active = potency below about 10 µM; also: potency is read from the fitted curve at half-maximal effect); details: purified GBA, blue fluorogenic substrate, 40 min
Outline: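 Normal human glucocerebrosidase (0.2 nM) with blue fluorogenic substrate (80 uM final) in citrate/phosphate pH 5.9 with 10mM sodium taurocholate, 0.01% tween-20; 40 min RT, NaOH/glycine stop; fluorescence Ex 365/Em 440; AC50 from a titration from 0.6 nM upwards.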

[2] = AP1 Signaling Pathway (AID 357); details: ME-180 AP-1-bla reporter, EGF-induced, beta-lactamase ratio, 5 h; at 7.69 µM (top of the series) unless noted;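 also: ME-180 reporter cells stimulated with EGF at its EC50 level; % is scaled to controls: 0 for no effect and ±100 for the full control effect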
Outline: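 Modulation of EGF-driven AP-1 transcription was assessed with a beta-lactamase reporter in ME-180 cells. Compound and EC50 EGF were co-incubated 5 hours at 37 °C before 2.5-hour CCF4 loading at room temperature and dual-emission reading.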

[3] = target: Cytochrome P450 1A2 (Homo sapiens) (UniProt P05177); experiment: p450-cyp1a2 (AID 410; calls by dose curve; also: potency is read from the fitted curve at half-maximal effect); details: recombinant CYP1A2, luciferin-ME demethylation, luminescence; series mostly up to 57 µM
Outline: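 Luminescent demethylation readout: Luciferin-ME (100uM, equal to Km) turned over by 20nM CYP1A2 for 60 min at room temperature after NADPH regeneration addition, following 10 min compound preincubation. Normalization used 57 uM furafylline as full inhibition.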

[4] = NFAT Signaling Pathway (AID 444); details: Jurkat NFAT-bla M1, carbachol, beta-lactamase ratio, 5 h; at 7.69 µM (top of the series) unless noted;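 also: carbachol stimulus at about its EC50 of 1 µM final; % is scaled to controls: 0 for no effect and ±100 for the full control effect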
Outline: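 Jurkat cells with NFAT-driven β-lactamase reporter and co-expressed M1 receptor, stimulated with carbachol (final 1 uM, ~EC50), compound titration, 5 h at 37 °C. CCF4 loaded 1 h at RT; 460/530 nm ratio gave %activity and AC50.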

[5] = Stat Signaling Pathway (AID 446); details: ME-180 SIE beta-lactamase reporter, IL-6 stimulated, 5 h; at 7.69 µM (top of the series) unless noted;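 also: ME-180 cervical cancer cells given 40 pM IL-6 alongside compound; SIE-controlled beta-lactamase reporter measured as 460/530 nm FRET emission ratio; % is scaled to controls: 0 for no effect and ±100 for the full control effect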
Outline: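 Emission at 460 and 530 nm (excitation 405 nm) reports SIE-controlled beta-lactamase in ME-180 cells. Cells received compound with 40 pM IL-6 for 5 hrs at 37 C; data scaled between 300 pM IL-6 and 125 nM JAK-inhibitor controls.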

[6] = target: Glucocorticoid receptor (Homo sapiens) (UniProt P04150); experiment: GR-GFP Redistribution (AID 450;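 active = compounds whose dose series gives a full or clear partial fitted curve of increased nuclear translocation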; also: potency is read from the fitted curve at half-maximal effect); details: U2OS GR-GFP nuclear translocation, laser cytometry, 2 h
[7] = target: Glucocorticoid receptor (Homo sapiens) (UniProt P04150); experiment: GR-EFC Redistribution (AID 451; calls by dose curve; also: potency is read from the fitted curve at half-maximal effect); details: CHO-K1 GR-EFC translocation, beta-gal luminescence, 2 h
Outline: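 CHO-K1 cells expressing nuclear EA and GR-ED fragments of b-gal; compounds titrated up to 46 uM final, 2 h at 37 C. GR nuclear translocation read as complemented b-gal luminescence after 1 h RT detection.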

[8] = target: Mitogen-activated protein kinase 10 (Mus musculus) (UniProt Q61831); experiment: JNK3 AlphaScreen Assay (AID 530); details: JNK3 lysate, c-Jun phosphorylation; series mostly up to 57.1 µM;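 also: kinase came from lysate of stimulated human HepG2 cells; signal reports phosphorylation of biotinylated GST-cJun 1-79 at Ser73 with 10 µM ATP; % is scaled to controls: 0 for no effect and ±100 for the full control effect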
Outline: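 Activity was read by AlphaScreen after JNK3-containing HepG2 lysate (cytokine pre-activated) phosphorylated biotinylated GST-cJun with 10 uM ATP at room temperature. Phospho-Ser73 cJun antibody with Protein-A acceptor beads provided detection.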

[9] = target: 3',5'-cyclic-AMP phosphodiesterase 4B (Homo sapiens) (UniProt Q07343); experiment: qHTS Assay for Inhibitors of PDE-IV (AID 607; active = well fitted activation curve with a large enough effect in the main read-out, with a control signal flat, not every such curve was filed as active; also: % of control where 0% means no effect); details: HEK293 ACTOne CNG channel cells, membrane potential fluorescence; series mostly up to 22.9 µM
Outline: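 The readout is membrane depolarisation from a cAMP-sensing CNG channel, detected with a potential dye at ex 535/em 590. Cells were HEK293-derived (endogenous PDE-IV) at 1000 cells/well, titrated up to 22.9 uM final.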

[10] = target: Cytochrome P450 3A4 (Homo sapiens) (UniProt P08684); experiment: qHTS Assay for Activators of Cytochrome P450 3A4 (AID 885; active = well fitted curve in the direction sought with a large enough effect; an effect the other way counts as inactive or inconclusive; also: nearly all actives have a fitted effect of over 65% in size); details: recombinant CYP3A4, Luciferin-PPXE luminescence, 60 min; series mostly up to 57.1 µM
Outline: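 Activators are scored by enhanced luminescence from CYP3A4 conversion of luciferin-PPXE (25uM, equal to KM) to luciferin, after 60 min at RT with an NADPH-regenerating system.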

[11] = Primary qHTS for small molecule stabilizers of the endoplasmic reticulum resident proteome: Secreted ER Calcium Modulated Protein (SERCaMP) assay (AID 1508630; active = well fitted curve in the direction sought with a large enough effect; an effect the other way counts as inactive or inconclusive; also: % is scaled to controls: 0 for no effect and ±100 for the full control effect); details: SH-SY5Y GLuc-SERCaMP (Gaussia luciferase released on ER calcium loss) secretion, thapsigargin, luminescence; series mostly up to 38.4 µM
Outline: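 The SH-SY5Y reporter protocol was run at 3 concentrations up to 38.3 uM (primary) or 11 concentrations (follow-up): 16 h compound, 100 nM thapsigargin for 4 h, then extracellular luciferase luminescence.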

[12] = target: Cytochrome P450 3A4 (Homo sapiens) (UniProt P08684); experiment: qHTS Assay for Inhibitors and Substrates of Cytochrome P450 3A4 (AID 884; active = well fitted curve in the direction sought with a large enough effect; an effect the other way counts as inactive or inconclusive; also: nearly all actives have a fitted effect of over 50% in size; also: potency is read from the fitted curve at half-maximal effect); details: recombinant CYP3A4, Luciferin-PPXE luminescence; series mostly up to 57.1 µM
Outline: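 Luminescent readout of luciferin produced by CYP3A4 (20 nM) dealkylation of Luciferin-PPXE, 25 uM (its KM). NADPH-driven reaction ran 60 min at RT after 10 min compound preincubation; data scaled to 57 uM ketoconazole as 100% inhibition.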

[13] = target: Cytochrome P450 2C9 (Homo sapiens) (UniProt P11712); experiment: qHTS Assay for Inhibitors and Substrates of Cytochrome P450 2C9 (AID 883; active = well fitted curve in the direction sought with a large enough effect; an effect the other way counts as inactive or inconclusive; also: potency is read from the fitted curve at half-maximal effect; nearly all actives have a fitted effect of over 60% in size); details: recombinant CYP2C9, luciferin-H luminescence, 60 min; series mostly up to 57.1 µM
Outline: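 Human CYP2C9 (10nM) with Luciferin-H at 100uM (its KM) in 25mM KPO4; compound preincubated 10 min at 37C, then NADPH regeneration for 60 min at 37C. Luciferin read by luminescence after detection reagent; normalized to 57uM sulphaphenazole as full inhibition.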

[14] = target: Cytochrome P450 2C19 (Homo sapiens) (UniProt P33261); experiment: qHTS Assay for Inhibitors and Substrates of Cytochrome P450 2C19 (AID 899; active = well fitted curve in the direction sought with a large enough effect; an effect the other way counts as inactive or inconclusive; also: potency is read from the fitted curve at half-maximal effect; nearly all actives have a fitted effect of over 60% in size); details: recombinant CYP2C19, luciferin-H EGE luminescence; series mostly up to 57.1 µM
Outline: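 5 nM human CYP2C19 with 10uM Luciferin-H EGE (at KM) in 50mM KPO4, compound preincubated 10 min at 37C, then NADPH regeneration for 60 min at 37C. Luciferin read by luminescence after detection reagent; normalized to 57uM ketoconazole as full inhibition.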

[15] = qHTS Assay for Identification of Small Molecule Agonists for Hypoxia Response Element Signaling Pathway (AID 914; active = well fitted activation curve with a large enough effect in the signal ratio, with a control signal flat, not every such curve was filed as active; the % refers to the signal ratio; also: potency is read from the fitted curve at half-maximal effect; as to activation: % of control where 0% means no effect); details: ME-180 (cervical carcinoma) HRE-bla reporter, beta-lactamase ratio, CoCl2, 17 h; activation: active compounds read high
Outline: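 HRE-bla ME-180 assay for agonist-like enhancement of an EC50 CoCl2 stimulus: 17 h at 37 degrees Celsius, CCF4 for 2.5 h, ratiometric 460/530 nm signal converted to %Activity and fitted to AC50.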

Sequence of Lysosomal acid glucosylceramidase (Homo sapiens) (P04062 whole entry, looked up): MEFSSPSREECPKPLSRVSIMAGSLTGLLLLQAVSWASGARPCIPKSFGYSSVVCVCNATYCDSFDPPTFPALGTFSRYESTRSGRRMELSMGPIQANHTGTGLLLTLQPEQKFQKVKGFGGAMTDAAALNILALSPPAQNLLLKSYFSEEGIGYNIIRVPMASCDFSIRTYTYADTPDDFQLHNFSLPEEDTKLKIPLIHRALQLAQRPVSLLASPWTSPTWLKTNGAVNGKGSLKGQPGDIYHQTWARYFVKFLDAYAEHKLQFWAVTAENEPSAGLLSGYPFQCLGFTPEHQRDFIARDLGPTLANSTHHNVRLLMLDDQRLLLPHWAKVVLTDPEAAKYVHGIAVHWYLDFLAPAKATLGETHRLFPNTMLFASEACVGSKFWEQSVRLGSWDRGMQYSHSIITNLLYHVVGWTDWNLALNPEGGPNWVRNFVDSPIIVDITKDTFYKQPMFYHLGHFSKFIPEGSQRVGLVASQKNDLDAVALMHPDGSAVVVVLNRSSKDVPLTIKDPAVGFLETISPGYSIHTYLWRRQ
Sequence of 3',5'-cyclic-AMP phosphodiesterase 4B (Homo sapiens) (Q07343 whole entry, looked up): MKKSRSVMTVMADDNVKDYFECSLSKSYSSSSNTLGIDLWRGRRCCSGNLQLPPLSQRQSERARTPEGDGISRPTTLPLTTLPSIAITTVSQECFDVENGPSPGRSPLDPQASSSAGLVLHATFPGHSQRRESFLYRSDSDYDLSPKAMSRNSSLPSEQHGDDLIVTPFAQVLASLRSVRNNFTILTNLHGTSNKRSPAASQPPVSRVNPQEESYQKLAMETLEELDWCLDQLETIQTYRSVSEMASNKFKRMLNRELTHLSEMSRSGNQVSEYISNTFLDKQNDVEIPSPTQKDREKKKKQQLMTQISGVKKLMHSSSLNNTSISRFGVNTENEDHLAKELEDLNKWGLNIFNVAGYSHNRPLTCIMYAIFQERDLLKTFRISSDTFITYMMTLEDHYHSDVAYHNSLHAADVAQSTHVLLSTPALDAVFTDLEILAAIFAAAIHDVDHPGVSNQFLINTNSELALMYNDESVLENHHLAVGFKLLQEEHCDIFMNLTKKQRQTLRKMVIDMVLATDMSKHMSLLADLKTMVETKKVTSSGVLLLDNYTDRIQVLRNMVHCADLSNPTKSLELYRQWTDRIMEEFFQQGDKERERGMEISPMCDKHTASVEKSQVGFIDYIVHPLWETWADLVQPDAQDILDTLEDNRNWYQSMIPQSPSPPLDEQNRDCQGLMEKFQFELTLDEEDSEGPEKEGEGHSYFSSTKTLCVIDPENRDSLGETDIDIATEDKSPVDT
Sequence of Glucocorticoid receptor (Homo sapiens) (P04150 whole entry, looked up, the tested form may be a part): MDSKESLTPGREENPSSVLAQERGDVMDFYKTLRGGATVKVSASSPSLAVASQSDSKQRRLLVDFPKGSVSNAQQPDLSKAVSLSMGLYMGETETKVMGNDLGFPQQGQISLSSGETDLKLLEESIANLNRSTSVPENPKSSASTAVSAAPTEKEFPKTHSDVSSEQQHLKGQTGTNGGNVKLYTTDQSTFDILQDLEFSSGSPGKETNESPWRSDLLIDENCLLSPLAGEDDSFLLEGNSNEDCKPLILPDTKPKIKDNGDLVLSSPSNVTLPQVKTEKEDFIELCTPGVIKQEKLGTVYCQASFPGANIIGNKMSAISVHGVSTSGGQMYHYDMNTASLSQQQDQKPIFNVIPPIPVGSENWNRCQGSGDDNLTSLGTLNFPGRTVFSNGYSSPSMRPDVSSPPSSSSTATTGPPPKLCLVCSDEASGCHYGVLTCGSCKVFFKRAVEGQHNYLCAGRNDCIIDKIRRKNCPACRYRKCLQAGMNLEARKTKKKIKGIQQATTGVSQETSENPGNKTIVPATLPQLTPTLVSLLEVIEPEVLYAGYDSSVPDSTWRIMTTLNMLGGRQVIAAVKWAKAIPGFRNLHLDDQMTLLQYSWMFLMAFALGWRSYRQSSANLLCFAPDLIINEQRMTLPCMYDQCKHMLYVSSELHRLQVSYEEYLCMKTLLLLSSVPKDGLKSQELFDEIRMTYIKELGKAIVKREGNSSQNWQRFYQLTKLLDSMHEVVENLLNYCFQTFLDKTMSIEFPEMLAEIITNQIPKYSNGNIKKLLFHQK
Sequence of Cytochrome P450 1A2 (Homo sapiens) (P05177 whole entry, looked up): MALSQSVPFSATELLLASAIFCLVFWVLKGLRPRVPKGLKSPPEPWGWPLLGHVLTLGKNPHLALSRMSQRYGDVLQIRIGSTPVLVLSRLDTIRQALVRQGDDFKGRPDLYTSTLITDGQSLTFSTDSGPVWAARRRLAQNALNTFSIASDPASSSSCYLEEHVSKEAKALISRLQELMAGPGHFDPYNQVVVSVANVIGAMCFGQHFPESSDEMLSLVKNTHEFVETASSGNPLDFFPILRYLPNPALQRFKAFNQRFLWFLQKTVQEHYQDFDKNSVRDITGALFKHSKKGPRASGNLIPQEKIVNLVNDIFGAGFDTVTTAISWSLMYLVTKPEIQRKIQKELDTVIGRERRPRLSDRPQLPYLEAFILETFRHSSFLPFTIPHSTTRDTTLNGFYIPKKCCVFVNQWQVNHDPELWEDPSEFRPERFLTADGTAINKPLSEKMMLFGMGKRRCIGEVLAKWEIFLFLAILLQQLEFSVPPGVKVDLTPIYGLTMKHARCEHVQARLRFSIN
Sequence of Cytochrome P450 3A4 (Homo sapiens) (P08684 whole entry, looked up): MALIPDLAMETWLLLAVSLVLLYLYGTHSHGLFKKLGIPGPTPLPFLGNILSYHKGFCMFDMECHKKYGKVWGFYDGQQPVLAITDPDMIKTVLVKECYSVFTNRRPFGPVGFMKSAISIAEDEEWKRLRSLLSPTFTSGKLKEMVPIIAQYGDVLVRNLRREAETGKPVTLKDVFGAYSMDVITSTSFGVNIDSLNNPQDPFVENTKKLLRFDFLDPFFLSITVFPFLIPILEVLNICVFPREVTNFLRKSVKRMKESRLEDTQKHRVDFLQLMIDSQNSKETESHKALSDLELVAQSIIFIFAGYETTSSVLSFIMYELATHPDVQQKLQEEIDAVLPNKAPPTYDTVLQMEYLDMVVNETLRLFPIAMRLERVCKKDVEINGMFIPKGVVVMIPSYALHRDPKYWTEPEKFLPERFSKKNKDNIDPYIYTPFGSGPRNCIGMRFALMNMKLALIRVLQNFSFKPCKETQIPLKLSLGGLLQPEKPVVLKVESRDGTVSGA
Sequence of Cytochrome P450 2C9 (Homo sapiens) (P11712 whole entry, looked up): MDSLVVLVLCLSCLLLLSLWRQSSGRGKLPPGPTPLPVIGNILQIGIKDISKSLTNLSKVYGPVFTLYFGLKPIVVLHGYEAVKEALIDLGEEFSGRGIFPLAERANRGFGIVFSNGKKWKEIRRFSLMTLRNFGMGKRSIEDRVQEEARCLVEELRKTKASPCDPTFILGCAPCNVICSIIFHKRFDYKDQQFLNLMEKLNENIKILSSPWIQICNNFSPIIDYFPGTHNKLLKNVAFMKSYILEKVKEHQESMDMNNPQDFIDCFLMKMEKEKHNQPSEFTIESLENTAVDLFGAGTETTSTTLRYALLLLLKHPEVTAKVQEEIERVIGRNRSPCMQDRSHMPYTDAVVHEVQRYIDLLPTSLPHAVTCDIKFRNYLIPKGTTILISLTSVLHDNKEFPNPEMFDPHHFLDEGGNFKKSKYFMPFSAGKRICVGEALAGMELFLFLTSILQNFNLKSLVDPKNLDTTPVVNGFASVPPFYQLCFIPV
Sequence of Cytochrome P450 2C19 (Homo sapiens) (P33261 whole entry, looked up): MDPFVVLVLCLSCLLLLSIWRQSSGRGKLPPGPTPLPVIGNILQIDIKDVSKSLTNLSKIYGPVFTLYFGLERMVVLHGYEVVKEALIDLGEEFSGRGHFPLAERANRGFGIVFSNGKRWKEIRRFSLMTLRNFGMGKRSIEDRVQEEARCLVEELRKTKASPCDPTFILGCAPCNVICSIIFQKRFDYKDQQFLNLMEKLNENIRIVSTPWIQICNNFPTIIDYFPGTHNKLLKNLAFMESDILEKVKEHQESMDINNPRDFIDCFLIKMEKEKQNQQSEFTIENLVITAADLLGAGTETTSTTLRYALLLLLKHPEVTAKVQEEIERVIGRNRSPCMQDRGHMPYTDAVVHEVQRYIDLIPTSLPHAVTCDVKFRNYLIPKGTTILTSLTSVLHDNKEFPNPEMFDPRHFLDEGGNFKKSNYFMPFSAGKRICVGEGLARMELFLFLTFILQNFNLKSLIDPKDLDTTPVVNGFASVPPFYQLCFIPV

Row | Structure (SMILES) | Potency [1] | activity change, negative = inhibition [2] | Potency [3] | activity change, negative = inhibition [4] | activity, negative = inhibition [5] | Potency [6] | Potency [7] | Potency [8] | Potency [9] | Potency [10] | outcome [11] | Potency [12] | Potency [13] | Potency [14] | Potency [15] | activation [15]
1 | COc1ccc(Oc2ncc3nc(C)c(=O)n(C)c3n2)cc1 | > 11.4 µM | 14.2% | 12.6 µM (active) | -1.39% | -6.21% | > 9.22 µM | > 46 µM | inactive | inactive | inactive | inactive |  |  |  |  | 
2 | COc1ncc2ncc(=O)n(CCC#N)c2n1 | > 11.4 µM | 1.28% | 20 µM (active) | -1.77% | -9.79% | > 9.22 µM | > 46 µM | inactive | inactive |  | inactive |  |  |  |  | 
3 | Cc1nc2cnc(Oc3ccccc3)nc2n(CCC#N)c1=O | > 11.4 µM | -21.9% | 20 µM (active) | -8.6% | -6.56% | > 9.22 µM | > 46 µM | inactive | inactive | inactive | inactive |  |  |  |  | 
4 | O=c1c(-c2cccc(F)c2)nc2cncnc2n1C1CC1 | > 11.4 µM | -9.05% | 1.58 µM (active) | -1.62% | 1.43% | > 9.22 µM | > 46 µM | inactive | inactive | inactive | inactive |  |  |  |  | 
5 | COc1ccc(-n2c(=O)c(C)nc3cnc(Nc4ccccc4)nc32)cc1 | > 11.4 µM | -25% | 5.01 µM (active) | 0.929% | -5.94% | > 9.22 µM | > 46 µM | inactive | inactive | inactive | inactive |  |  |  |  | 
6 | Cn1c(=O)c(-c2ccc(F)cc2)nc2cnc(Oc3ccccc3)nc21 | > 11.4 µM | 14.3% | 0.316 µM (active) | 5.5% | -0.989% | > 9.22 µM | > 46 µM | inactive | inactive |  | inactive | inactive |  |  |  | 
7 | COCCn1c(=O)c(-c2ccc(Cl)cc2)nc2cnc(Oc3ccccc3)nc21 | > 11.4 µM | -8.55% | 0.794 µM (active) | 17.4% | -10% | > 9.22 µM | > 46 µM | inactive | inactive | inactive | inactive |  | 7.94 µM (active) |  |  | 
8 | Cc1nc2cnc(Nc3ccccc3)nc2n(Cc2cccs2)c1=O | > 11.4 µM | 6.83% | 1.58 µM (active) | 31.1% | 10.1% | > 9.22 µM | > 46 µM | inactive | inactive | inactive | inactive | 7.94 µM (active) |  |  |  | 
9 | COc1ncc2ncc(=O)n(Cc3ccc(F)cc3)c2n1 | > 11.4 µM | -11.8% | 12.6 µM (active) | -5.96% | -7.56% | > 9.22 µM | > 46 µM | inactive | inactive | inactive | inactive |  |  | 7.94 µM (active) |  | 
10 | COc1ccc(Oc2ncc3nc(-c4cccs4)c(=O)n(C)c3n2)cc1 | > 11.4 µM | 18.3% | 3.16 µM (active) | 28.2% | 27.9% | > 9.22 µM | > 46 µM | inactive | inactive | inactive | inactive | 3.98 µM (active) | 3.16 µM (active) |  | 3.16 µM (active) | 
11 | O=c1c(-c2cc(F)cc(F)c2)nc2cnc(Oc3ccccc3)nc2n1C1CC1 | > 11.4 µM | -6.73% | 2.51 µM (active) | -0.993% | -0.523% | > 9.22 µM | > 46 µM | inactive | inactive |  | inactive |  |  |  |  | 7.93%
